Laboratory results taken from PubChem BioAssay AID1036 (National Center for Advancing Translational Sciences (NCATS), 2008).
Inconclusive results are not listed. Calls of active or inactive are those of the source. Calls come from the whole dose curve.

experiment: NSCLC 1 Cell Viability Secondary Assay for qHTS Assay for Epigenetic Modulator; conditions: NSCLC 1 cells viability, MTS absorbance, 4 days
Excerpt: NIH Molecular Libraries Screening Centers Network [MLSCN] NIH Chemical Genomics Center [NCGC] MLSCN Grant: 1 X01 MH079860-01 Assay Provider: Elisabeth D. Martinez, University of Texas SW Medical Center NCGC Assay Overview: This secondary assay characterizes selected actives identified in the qHTS of the Locus Derepression (LDR) assay (PubChem AID 597). The LDR assay detects the derepression of a GFP reporter that is stably integrated in a region of the genome of murine c127i mammary cells that is presumably silenced. Compounds that cause derepression of the locus to express GFP are identified by enumerating GFP positive cells using a laser-scanning microplate cytometer. Selected LDR actives were assayed for killing of NSCLC 1, a patient-derived nonsmall cell lung carcinoma line. Known epigenetic drugs, like histone deacetylase inhibitors, can block cancer cell growth. NSCLC 1 cell viability was measured using Cell Titer 96 AQueous One (Promega), an assay which detects the ability of metabolically active cells to reduce a tetrazolium salt substrate (MTS), into a soluble formazan product that can be measured by colorimetry.
NCGC Assay Protocol Summary NSCLC 1 cells were plated in 96-well flat bottom tissue culture dishes (Corning) and grown overnight at 37 C and 5% CO2, then treated with compounds, incubated 4 days, and assayed for viability using the Cell Titer 96 AQueous One kit (Promega) according to the manufacturer's protocol. Absorbance at 490 nm and 650 nm (reference) was measured by a Spectra Max (Molecular Devices). Data were normalized to the untreated control (100% viability). Each cell line was tested in one or two independent assays, each containing 4 or 8 replicates. For further details, see R.L. Johnson, W. Huang, A. Jadhav, C.P. Austin, J. Inglese, E.D. Martinez, A Quantitative High-Throughput Screen Identifies Potential Epigenetic Modulators of Gene Expression, Analytical Biochemistry (2007), doi: 10.1016/j.ab.2007.12.028

**Q.** With `CC(C)C(=O)NC(c1ccco1)c1ccc2cccnc2c1O` (configuration not stated) as the molecule, how does the Potency read?
**A.** 1 µM (active)

**Q.** Which Potency does the source give for `CC(/C=C/C(=O)NO)=C\[C@@H](C)C(=O)c1ccc(N(C)C)cc1` here?
**A.** 0.1 µM (active)

**Q.** For `CC(C)C(=O)NC(c1ccco1)c1cc([N+](=O)[O-])c2cccnc2c1O` (configuration not stated), which Potency is on record?
**A.** 8 µM (active)

**Q.** For `CN1C(=S)SC(c2ccccc2)N(C)C1c1ccccc1` (configuration not stated), which outcome is on record?
**A.** inactive

**Q.** For `O=Nc1ccc(O)c2ncccc12`, which Potency is on record?
**A.** 4 µM (active)

**Q.** With `CC(C)C(=O)NC(c1ccc(N(C)C)cc1)c1ccc2cccnc2c1O` (configuration not stated) as the molecule, how does the Potency read?
**A.** 0.3 µM (active)

**Q.** Which outcome does the source give for `O=C(CSc1cccc2cccnc12)NCc1ccccc1` here?
**A.** inactive
